Laboratory results as given in ChEMBL document CHEMBL3988442, “University of Dundee, Small-Polar-MMV Screening Library” (2021).
For some assays here: Entries with a potency or affinity are not part of this list.

How the values were obtained:
Design in all cases: scale not given: direction of the effect not stated beside the values
[1] = target: Protein translocase subunit SecA (Escherichia coli (strain K12)) (UniProt P10408); assay: Assay to Identify E. coli SecA ATPase Inhibitors; assay type: functional; conditions: 30 µM
[2] = target: T1, Ubiquitin-activating enzyme e1, putative (Leishmania donovani (strain BPK282A1)) (UniProt E9BSI1); assay: Leishmania donovani Ubiquitin Activating Enzyme (LdE1); assay type: functional; conditions: 30 µM
T1 sequence (whole entry): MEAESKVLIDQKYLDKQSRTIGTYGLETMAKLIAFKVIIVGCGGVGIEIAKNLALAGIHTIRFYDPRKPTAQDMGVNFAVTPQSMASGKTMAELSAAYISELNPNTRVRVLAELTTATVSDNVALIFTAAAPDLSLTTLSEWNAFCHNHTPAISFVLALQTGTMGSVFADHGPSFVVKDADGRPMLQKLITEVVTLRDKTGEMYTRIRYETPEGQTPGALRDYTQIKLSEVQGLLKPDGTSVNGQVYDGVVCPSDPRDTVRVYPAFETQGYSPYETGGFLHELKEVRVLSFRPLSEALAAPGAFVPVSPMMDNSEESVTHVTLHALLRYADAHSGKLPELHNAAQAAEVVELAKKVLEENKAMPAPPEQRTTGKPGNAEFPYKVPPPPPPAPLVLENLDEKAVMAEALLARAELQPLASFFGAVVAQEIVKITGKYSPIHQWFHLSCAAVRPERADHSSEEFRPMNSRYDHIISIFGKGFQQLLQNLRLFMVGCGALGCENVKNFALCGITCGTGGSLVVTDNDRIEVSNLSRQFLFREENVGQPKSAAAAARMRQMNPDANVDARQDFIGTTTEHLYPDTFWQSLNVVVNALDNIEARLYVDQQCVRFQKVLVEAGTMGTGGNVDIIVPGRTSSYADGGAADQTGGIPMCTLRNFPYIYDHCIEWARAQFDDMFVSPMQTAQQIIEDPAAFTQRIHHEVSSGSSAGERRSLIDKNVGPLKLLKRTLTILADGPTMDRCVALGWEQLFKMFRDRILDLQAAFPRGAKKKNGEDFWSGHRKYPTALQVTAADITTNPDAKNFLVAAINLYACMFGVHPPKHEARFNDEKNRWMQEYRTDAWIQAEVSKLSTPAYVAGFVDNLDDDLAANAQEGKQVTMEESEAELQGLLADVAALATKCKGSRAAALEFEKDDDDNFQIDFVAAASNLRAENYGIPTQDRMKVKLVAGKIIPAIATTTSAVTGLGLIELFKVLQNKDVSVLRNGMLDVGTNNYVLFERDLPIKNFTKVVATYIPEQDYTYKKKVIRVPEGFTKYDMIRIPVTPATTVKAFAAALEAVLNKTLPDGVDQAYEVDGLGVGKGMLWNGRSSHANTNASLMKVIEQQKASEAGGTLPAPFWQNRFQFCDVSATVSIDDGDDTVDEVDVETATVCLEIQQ

[3] = target: AMP-activated protein kinase, AMPK (Homo sapiens) (UniProt P54646+O43741+P54619+Q9UGJ0+Q9Y478+Q13131+Q9UGI9); assay: AMP-dependent Kinase enzyme assay. An in vitro enzyme assay that detects ADP turnover that is directly proportional to AMPK activity. This uses naive AMPK that is activated during the assay with MK-8722; assay type: functional; conditions: 30 µM
[4] = target: Sialic acid-binding Ig-like lectin 9 (Homo sapiens) (UniProt Q9Y336); assay: Hs-Siglec9 ALPHAscreen SOP 20170721; conditions: 10 µM
[5] = system: Trypanosoma cruzi; assay: Trypanosoma cruzi phosphomannomutase and mannose-1-phosphate guanylyltransferase assay; assay type: functional; conditions: 10 µM
[6] = target: T2, Arginase-2, mitochondrial (Homo sapiens) (UniProt P78540); assay: in vitro enzyme assay to detect the production of urea directly proportional to the activity of Arginase II; assay type: functional; conditions: 33.3 µM; note: in the data most compounds retested in dose-response had high values
T2 sequence (whole entry): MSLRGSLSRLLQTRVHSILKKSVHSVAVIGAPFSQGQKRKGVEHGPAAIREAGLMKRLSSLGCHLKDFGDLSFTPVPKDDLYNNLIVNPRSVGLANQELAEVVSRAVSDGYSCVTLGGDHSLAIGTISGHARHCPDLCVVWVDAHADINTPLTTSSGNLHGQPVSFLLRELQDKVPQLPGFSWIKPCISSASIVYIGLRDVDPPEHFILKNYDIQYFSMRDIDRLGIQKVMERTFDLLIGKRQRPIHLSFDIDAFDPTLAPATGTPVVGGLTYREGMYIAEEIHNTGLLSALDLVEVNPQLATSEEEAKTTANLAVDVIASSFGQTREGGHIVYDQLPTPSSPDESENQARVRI

[7] = target: T3, Proteasome subunit beta (Trypanosoma cruzi) (UniProt O96673); assay: Trypanosoma cruzi proteasome chymotrypsin-like activity (TcProtChymo) assay.; note: in the data most compounds retested in dose-response had high values; assay type: functional; conditions: 9.37 µM
T3 sequence (whole entry): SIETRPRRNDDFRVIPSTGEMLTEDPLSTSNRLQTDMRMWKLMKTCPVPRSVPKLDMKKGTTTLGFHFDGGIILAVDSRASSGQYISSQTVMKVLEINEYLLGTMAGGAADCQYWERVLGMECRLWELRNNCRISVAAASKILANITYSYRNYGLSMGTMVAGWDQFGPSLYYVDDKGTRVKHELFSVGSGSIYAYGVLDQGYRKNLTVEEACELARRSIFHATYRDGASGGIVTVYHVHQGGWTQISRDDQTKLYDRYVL

[8] = species: Homo sapiens; assay: To identify inhibition of the IFN signalling (Jak-Stat) pathway via expression of an eGFP reporter gene under the control of an IFN-stimulated response element (ISRE) containing MxA promoter.; assay type: functional; conditions: 30 µM
[9] = target: T4, Tyrosyl-tRNA synthetase, putative (Trypanosoma cruzi (strain CL Brener)) (UniProt Q4DSP6); assay: Trypanosoma cruzi tyrosyl tRNA synthetase (TcYRS) _High Tyrosine SOP; assay type: functional; conditions: 30 µM; note: in the data most compounds retested in dose-response had high values
T4 sequence (whole entry): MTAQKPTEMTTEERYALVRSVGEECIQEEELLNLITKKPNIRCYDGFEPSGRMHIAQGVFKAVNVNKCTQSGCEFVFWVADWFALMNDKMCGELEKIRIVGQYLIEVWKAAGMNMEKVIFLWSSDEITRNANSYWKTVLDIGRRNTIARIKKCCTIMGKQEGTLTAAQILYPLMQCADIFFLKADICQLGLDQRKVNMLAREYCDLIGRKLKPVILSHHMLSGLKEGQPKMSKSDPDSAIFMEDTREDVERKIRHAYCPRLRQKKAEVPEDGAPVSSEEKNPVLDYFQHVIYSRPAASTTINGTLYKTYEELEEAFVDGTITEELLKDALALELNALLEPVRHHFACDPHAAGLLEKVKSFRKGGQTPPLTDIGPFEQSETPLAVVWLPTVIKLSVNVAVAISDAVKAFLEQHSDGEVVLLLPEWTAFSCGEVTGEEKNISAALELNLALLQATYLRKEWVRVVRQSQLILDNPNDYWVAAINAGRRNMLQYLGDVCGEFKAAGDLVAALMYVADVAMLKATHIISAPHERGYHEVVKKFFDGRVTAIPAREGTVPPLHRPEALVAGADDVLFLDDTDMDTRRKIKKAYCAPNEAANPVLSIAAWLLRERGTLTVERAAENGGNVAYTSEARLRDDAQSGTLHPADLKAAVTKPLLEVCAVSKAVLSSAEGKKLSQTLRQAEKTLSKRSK

[10] = target: T4, Tyrosyl-tRNA synthetase, putative (Trypanosoma cruzi (strain CL Brener)); assay: Trypanosoma cruzi tyrosyl tRNA synthetase (TcYRS) SOP; assay type: functional; conditions: 30 µM
[11] = target: Chromo domain-containing protein 1 (Saccharomyces cerevisiae (strain ATCC 204508 / S288c) (Baker's yeast)) (UniProt P32657); assay: ScCHD-1 Enzyme Inhibition Assay; assay type: functional; conditions: 30 µM; note: in the data most compounds retested in dose-response had high values
Chromo domain-containing protein 1 (Saccharomyces cerevisiae (strain ATCC 204508 / S288c) (Baker's yeast)), sequence (P32657 whole entry, the tested form may be a part): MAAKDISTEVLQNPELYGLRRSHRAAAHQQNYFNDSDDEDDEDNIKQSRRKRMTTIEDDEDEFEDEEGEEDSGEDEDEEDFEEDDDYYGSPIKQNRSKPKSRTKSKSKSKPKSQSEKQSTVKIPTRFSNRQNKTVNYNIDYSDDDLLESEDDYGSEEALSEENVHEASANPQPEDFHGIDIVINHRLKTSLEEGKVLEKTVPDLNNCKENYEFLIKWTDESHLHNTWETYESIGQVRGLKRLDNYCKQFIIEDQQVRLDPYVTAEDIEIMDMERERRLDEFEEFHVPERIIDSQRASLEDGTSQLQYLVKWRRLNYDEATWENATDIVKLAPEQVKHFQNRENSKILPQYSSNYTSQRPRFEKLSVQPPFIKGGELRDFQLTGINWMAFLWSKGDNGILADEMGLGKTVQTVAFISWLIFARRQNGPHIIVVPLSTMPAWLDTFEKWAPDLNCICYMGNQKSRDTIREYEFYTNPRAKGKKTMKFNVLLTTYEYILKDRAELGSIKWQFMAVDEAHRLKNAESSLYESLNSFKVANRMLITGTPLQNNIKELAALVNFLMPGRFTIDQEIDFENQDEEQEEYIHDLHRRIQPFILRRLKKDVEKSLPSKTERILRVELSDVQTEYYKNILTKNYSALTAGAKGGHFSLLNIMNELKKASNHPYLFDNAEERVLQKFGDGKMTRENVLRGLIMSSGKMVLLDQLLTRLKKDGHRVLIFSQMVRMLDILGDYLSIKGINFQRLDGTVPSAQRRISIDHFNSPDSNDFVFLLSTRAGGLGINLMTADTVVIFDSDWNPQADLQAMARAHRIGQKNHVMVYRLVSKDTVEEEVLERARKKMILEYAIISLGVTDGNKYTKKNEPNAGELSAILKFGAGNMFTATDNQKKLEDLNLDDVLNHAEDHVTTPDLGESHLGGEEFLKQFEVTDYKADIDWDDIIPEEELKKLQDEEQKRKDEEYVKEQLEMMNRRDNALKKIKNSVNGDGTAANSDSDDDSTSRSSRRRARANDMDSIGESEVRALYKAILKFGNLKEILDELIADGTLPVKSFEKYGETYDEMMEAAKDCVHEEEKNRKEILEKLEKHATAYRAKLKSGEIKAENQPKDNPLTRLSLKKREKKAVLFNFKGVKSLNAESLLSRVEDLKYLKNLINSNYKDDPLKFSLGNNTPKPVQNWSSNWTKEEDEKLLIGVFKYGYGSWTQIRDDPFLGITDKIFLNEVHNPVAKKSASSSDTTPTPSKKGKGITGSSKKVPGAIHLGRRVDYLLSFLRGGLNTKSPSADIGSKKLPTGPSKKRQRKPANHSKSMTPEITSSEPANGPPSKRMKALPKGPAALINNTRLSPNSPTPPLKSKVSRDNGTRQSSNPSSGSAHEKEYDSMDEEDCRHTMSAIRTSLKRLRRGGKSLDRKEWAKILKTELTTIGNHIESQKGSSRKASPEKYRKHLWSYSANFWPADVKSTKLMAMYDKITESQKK

Protein translocase subunit SecA (Escherichia coli (strain K12)), sequence (P10408 whole entry): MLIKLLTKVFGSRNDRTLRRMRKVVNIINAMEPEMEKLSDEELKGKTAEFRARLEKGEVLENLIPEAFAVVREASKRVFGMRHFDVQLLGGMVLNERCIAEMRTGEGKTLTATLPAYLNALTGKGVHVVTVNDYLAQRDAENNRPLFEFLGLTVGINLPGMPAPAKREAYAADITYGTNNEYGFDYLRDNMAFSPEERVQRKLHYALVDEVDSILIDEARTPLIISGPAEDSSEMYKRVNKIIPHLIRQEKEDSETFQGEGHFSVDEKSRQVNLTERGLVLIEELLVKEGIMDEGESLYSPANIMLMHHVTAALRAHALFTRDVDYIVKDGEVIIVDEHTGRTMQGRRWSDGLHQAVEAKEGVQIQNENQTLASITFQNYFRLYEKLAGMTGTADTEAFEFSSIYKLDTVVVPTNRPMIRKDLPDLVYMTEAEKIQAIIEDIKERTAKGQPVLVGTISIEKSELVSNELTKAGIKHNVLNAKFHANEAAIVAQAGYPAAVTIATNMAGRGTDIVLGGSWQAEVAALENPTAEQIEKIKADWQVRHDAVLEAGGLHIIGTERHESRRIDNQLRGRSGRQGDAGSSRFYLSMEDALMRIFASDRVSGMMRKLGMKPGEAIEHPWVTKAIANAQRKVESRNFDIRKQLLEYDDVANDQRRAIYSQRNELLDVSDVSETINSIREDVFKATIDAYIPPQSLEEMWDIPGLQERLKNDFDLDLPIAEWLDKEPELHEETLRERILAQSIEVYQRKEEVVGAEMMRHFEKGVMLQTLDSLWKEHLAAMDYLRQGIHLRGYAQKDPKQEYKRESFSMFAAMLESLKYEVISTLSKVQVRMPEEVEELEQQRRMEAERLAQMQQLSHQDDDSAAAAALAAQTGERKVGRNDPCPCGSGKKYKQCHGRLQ
Sialic acid-binding Ig-like lectin 9 (Homo sapiens), sequence (Q9Y336 whole entry): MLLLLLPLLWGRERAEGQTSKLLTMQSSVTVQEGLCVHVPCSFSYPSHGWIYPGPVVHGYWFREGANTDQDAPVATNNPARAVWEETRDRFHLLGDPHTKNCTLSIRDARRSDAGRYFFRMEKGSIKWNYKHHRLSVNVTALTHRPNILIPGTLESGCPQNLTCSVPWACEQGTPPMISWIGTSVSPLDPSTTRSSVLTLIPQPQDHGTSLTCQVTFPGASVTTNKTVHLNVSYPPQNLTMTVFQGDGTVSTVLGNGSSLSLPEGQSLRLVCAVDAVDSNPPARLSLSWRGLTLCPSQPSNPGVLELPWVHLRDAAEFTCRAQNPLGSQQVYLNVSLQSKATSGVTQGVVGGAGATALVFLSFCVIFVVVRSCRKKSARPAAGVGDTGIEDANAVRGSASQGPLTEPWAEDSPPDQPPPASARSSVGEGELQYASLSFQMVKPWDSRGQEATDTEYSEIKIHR

| Structure (SMILES) | Percent Effect [1] | Percent Effect [2] | Percent Effect [3] | Percent Effect [4] | Percent Effect [5] | Percent Effect [6] | Percent Effect [7] | Percent Effect [8] | Percent Effect [9] | Percent Effect [10] | Percent Effect [11] |
| --- | --- | --- | --- | --- | --- | --- | --- | --- | --- | --- | --- |
| CCCNC(=O)C(C)n1cc(Br)cn1 (stereo unspecified) | -2.1% | 7.79% | -0.549% | 2.6% | -1.87% | -194% | 5.49% | -4.17% | 4.3% | 18.5% | 0.506% |
| Cc1cc(CNC(=O)N2CCN(c3nc(C)c(C)s3)CC2)no1 | -9.13% | 18.9% | -4.31% | 31.4% | 9.18% | 45% | 17.2% | 14% | 8.91% | 15.8% | -4.46% |
| O=C(c1ccsc1)N1CC(C(=O)N2CCOCC2)C2(CCOCC2)C1 (stereo unspecified) | -0.06% | 2.6% | 3.52% | 3.83% | -6.21% | -3.23% | 16.5% | 7.29% | -29.6% | -1.28% | -0.146% |
| O=C(Cc1cccc(Cl)c1)N[C@@H]1CCNC[C@H]1O | -6.4% | 18.9% | -5.86% | 31.3% | 4.2% | 19.1% | 9.7% | 0.775% | 5.38% | 16.1% | -13.7% |
| CC(C)(O)CN1CCN(C(=O)c2cc3ccccc3c(=O)[nH]2)CC1 | 0.132% | 2.63% | 5.98% | -1.12% | -3.6% | -2.37% | 7.57% | -8.77% | 7.45% | 13% | -5.58% |
| O=C(CCc1nccs1)N1CCN(c2cccnn2)CC1 | -4.08% | 10.4% | 4.08% | 3.62% | 2.84% | -0.21% | -0.404% | 13.5% | 5.71% | 9.41% | -12.4% |
| Cc1n[nH]c(C2CN(C(=O)c3cc(Cl)c[nH]3)CCO2)n1 (stereo unspecified) | -1.17% | 2.63% | 11.8% | -0.307% | -0.876% | -3.55% | 5.27% | -2.14% | 4.25% | 5.2% | 0.543% |
| c1cnn(CC2CN(c3ncnc4sccc34)CCO2)c1 (stereo unspecified) | -4.4% | 2.7% | 2.36% | -2.57% | 1.37% | 2.08% | 17.8% | 52.9% | 12.9% | 15.8% | -4.89% |
| CO[C@H]1CCN(Cc2cnn(C)c2)[C@@H]2CN(Cc3cccnc3)C[C@H]12 | -0.848% | 12% | 6.27% | -3.02% | -3.93% | -8.63% | 9.06% | -3.47% | 2.12% | 5.13% | -7.83% |
| O=C(C1=CCCC1)N1CCC[C@]2(C[C@@H](Oc3ncccc3F)CO2)C1 | -0.607% | -5.48% | -7.12% | 6.71% | 3.77% | 0.399% | 23.2% | 23.5% | 5.21% | 13.6% | -3.32% |
| COc1cccc(CN(C)C(=O)CCC(=O)c2ccc(Cl)cc2)c1OC | -3.29% | -5.48% | -3.03% | 3.31% | -0.992% | -7.58% | 6.59% | 17% | 1.04% | 8.64% | -4.85% |
| CCNC(=O)N(C)Cc1ccc(SC)c(OC)c1 | -3.35% | 21.6% | -5.93% | 0.171% | 4.49% | 7.92% | 9.72% | -1.36% | 7.92% | 3.66% | 92.2% |
| COc1ccc(CNCC(C)Oc2ccccn2)cc1Br (stereo unspecified) | 0.219% | 17.3% | -6.72% | 0.831% | 5.3% | -4.75% | 9.8% | 3.97% | 11.6% | 12.8% | -11.9% |
| Cc1nc(C)n(CC2CN(CC(=O)Nc3nccs3)CCO2)n1 (stereo unspecified) | -0.715% | 1.39% | -0.871% | 15.8% | 3.98% | 10.6% | 7.19% | 20.3% | 5.26% | 10.3% | -1.52% |
| CCCc1n[nH]c(C2CN(CCCOc3ccccc3)CCO2)n1 (stereo unspecified) | -5.86% | 1.27% | 7.41% | 1.64% | -1.74% | 1.5% | -1.03% | 2.3% | 4.17% | 7.59% | 13.9% |
| CNC(=O)c1cc2c(nc1NC(C)C)CCN(C(=O)NC(C)C)CC2 | -2.44% | 0% | -4.24% | -6.22% | -2.64% | -0.744% | -2.83% | -8.82% | 6.45% | 6.17% | -0.531% |
